This is part of a sample that, as a whole, favours compounds with a hit. Of some 79,000 tested, about 15% had one in any assay. Active and inactive are the calls of the source. Cut-off read from the data, not from the text of the source: active = growth inhibition above about 70%; inactive = the rest. Where a SMILES comes first, the peptide text is derived from it. The star is where a group is joined. Cbz = O=C(OCc1ccccc1)*
assay: NCI Yeast Anticancer Drug Screen. Data for the rad50 strain (AID 155);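 note: 0% = growth of vehicle-only cultures of the same strain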; settings: S. cerevisiae rad50 strain growth inhibition; at 50.0 µM; active compounds read high
Procedure, shortened: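 Inhibition values express reduced yeast growth in compound-treated cultures relative to vehicle-treated controls.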

SMILES | growth inhibition
O=C(CCCl)OC1CCCC1 | 1.5% (inactive)
NC(CS(=O)Cc1ccccc1)C(=O)O (stereo not given) | 0.8% (inactive)
CC(=O)OCCc1cccc(C)c1 | 3.9% (inactive)
CCc1nc(=S)c2cnn(-c3ccccc3)c2[nH]1 | 16.4% (inactive)
CC(C)N(CCn1c2c3ccccc3ccc2c2oc(=O)c3ccccc3c21)C(C)C | 13.8% (inactive)
COc1ccc(/C=C2\N=C(c3cccc(Cl)c3)OC2=O)cc1OC | 14.6% (inactive)
O=C1C(CO)=C[C@H](O)[C@H]2O[C@@H]12 | -4.3% (inactive)
O=C(O)c1ccccc1SC(Sc1ccccc1C(=O)O)c1ccc2c(c1)OCO2 | 11.3% (inactive)
O=S(=O)([N-]c1nc2ccccc2nc1-[n+]1ccccc1)c1ccccc1 | 14% (inactive)
CCCCC(O)(CCCC)CC(C)C | 8.4% (inactive)
O=C1CCCC(CCc2ccccc2)O1 (stereo not given) | 5.45% (inactive)
O=C1c2ccccc2C(=O)N1CCc1ccccc1 | -12.1% (inactive)
NCCC(=O)O | 5.95% (inactive)
Nc1cc(S(=O)(=O)O)nc(N)[n+]1[O-] | 1.55% (inactive)
CC(O)c1cccc(NC(=O)Nc2ccc(Cl)c(Cl)c2)c1 (stereo not given) | 12% (inactive)
CNC(=O)OCc1nc(N=[N+]=[N-])n(C)c1COC(=O)NC | -16.9% (inactive)
Cc1ccc(C2(c3ccc(C)cc3)OCC(C)(CBr)CO2)cc1 | -30% (inactive)
C/C(=N\N=C(/C)c1ccc(N)cc1)c1ccc(N)cc1 | 15.9% (inactive)
CCOC(C)C1C2CCCCC21 (stereo not given) | 2.1% (inactive)
CCOC(=O)CCC(NC(=O)OCc1ccccc1)C(=O)NC(CCC(=O)OCC)C(=O)OCC (stereo not given) (Cbz-Glu(OEt)-Glu(OEt)-OEt; configuration not given here) | 17.9% (inactive)

SMILES | growth inhibition
CCCCCC(=O)Cc1cc(O)cc2c1C(=O)Oc1cc(O)c(C(=O)O)c(CCCCC)c1O2 | 26.1% (inactive)
CC(C)C1=C(Cc2ccccc2)C(=O)O/C1=C\c1cc(Cl)c(O)c(Cl)c1 | 19.9% (inactive)
CCCCCCCCCC(=O)N/N=C/c1cccnc1 | 88.2% (active)
COc1ccc(CCN2CN=C(Sc3ccc([N+](=O)[O-])cc3Cl)NC2)cc1OC | 11% (inactive)
CCOC(=O)C(N=Nc1ccc(C)cc1Br)C(C)=O (stereo not given) | 16.2% (inactive)
O=C1S/C(=C2\C(=O)N(CN3CCCCC3)c3ccc(Br)cc32)C(=O)N1CN1CCCCC1 | 37.4% (inactive)
ClCC1OC1CCl (stereo not given) | 22.1% (inactive)
CC(=O)c1c(P(=O)(OC(C)C)OC(C)C)nn(-c2ccc([N+](=O)[O-])cc2)c1C | 59.1% (inactive)
O=C1CSC(/C(=C/c2ccccc2)c2nc3ccccc3[nH]2)=N1 | 6.65% (inactive)
Cc1ccc(S(=O)(=O)NC(=O)C2(Br)S(=O)(=O)OCCOS2(=O)=O)cc1 | 1.25% (inactive)
O=c1[nH]c(=O)c2nnoc2[nH]1 | 12.4% (inactive)
CCC(=O)OC1CCC(OC(=O)CC)CC1 (stereo not given) | 7.3% (inactive)
CC(C)(C)OC(=O)N1CCCC1C(=O)Oc1ccc([N+](=O)[O-])cc1 (stereo not given) | 31.6% (inactive)
CCOC(=O)[C@H](C)OC(=O)[C@@](C)(NC(=O)c1ccccc1C(=O)OC)[C@@H]1NC=C(C(=O)OC)CS1 | -2.15% (inactive)
COc1ccc(/C=N/Nc2ccc(S(=O)(=O)O)cc2)cc1 | 5.45% (inactive)
CCOC(=O)c1[nH]c(-c2ccc(OC)cc2)c(C(=O)OCC)c1-c1ccccc1 | 38.6% (inactive)
CC#CC(O)(C(=O)OCCCN(C)C)C1CCCCC1 (stereo not given) | 12.4% (inactive)
O=C1CN(c2ccccc2)C(=O)CN1/N=C/c1ccc[nH]1 | -27.4% (inactive)
CCOC(=O)c1c(NNc2ccccc2)nc2ccccc2c1-c1ccccc1 | 25.1% (inactive)
COc1ccc(C(=O)c2ccccc2C)cc1OC | 1.65% (inactive)
